The results in this text go back to PubChem BioAssay (NCATS).

Inconclusive results are not listed. Unmarked numbers belong to inactive results. Activity calls are given as the source filed them. Calls come from the whole dose curve; as a rule, active = well fitted curve in the direction sought with a large enough effect; inconclusive = small, poorly fitted or top-dose-only effect, or another doubt; inactive = no such curve, though single readings can be large; an effect the other way counts as inactive or inconclusive.

In assay [1] the target is Cellular tumor antigen p53 (Homo sapiens) (UniProt P04637). As to the kind of experiment: Primary qHTS for small molecule compounds that upregulate eGFP-tagged delta133p53alpha (in N-terminal) cells. (AID 2060322).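 For activation: cells pre-induced with doxycycline then dosed without doxycycline; series mostly up to about 56 µM; 0% = DMSO vehicle and 100% = reference activator.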 Note: nearly all actives have a fitted effect of over 75% in size. Note: potency is the fitted concentration of half-maximal effect. The note with it: NCI-H358 eGFP-delta133p53alpha fluorescence, 24 h; activation: stronger effect = higher value. In outline: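 NCI-H358 cells pre-induced 24 h with 10 ng/ml doxycycline for eGFP-delta133p53alpha, plated dox-free and exposed 24 h at 37C to titrated compounds. Fixed, Hoechst-stained; gated GFP peak intensity by laser scanning cytometry, normalized to DMSO (0%) and 57.5 uM 5-azacytidine (100%).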
Cellular tumor antigen p53 (Homo sapiens), sequence (P04637 whole entry, looked up): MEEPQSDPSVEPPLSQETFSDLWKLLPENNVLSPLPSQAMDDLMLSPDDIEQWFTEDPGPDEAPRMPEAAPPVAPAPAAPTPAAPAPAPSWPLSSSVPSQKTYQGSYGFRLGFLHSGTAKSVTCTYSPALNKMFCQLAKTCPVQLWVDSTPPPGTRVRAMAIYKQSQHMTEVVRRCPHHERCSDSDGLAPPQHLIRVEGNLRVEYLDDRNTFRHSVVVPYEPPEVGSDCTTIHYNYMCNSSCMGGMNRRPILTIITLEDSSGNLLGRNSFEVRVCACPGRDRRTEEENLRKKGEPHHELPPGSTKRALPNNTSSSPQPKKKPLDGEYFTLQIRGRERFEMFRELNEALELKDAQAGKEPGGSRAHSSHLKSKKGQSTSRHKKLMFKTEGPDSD

For assay [2], the target named is Aldehyde dehydrogenase, mitochondrial (Homo sapiens) (UniProt P05091). Briefly: qHTS for Inhibitors of the Aldehyde Dehydrogenase Family (ALDH2) Primary screen (AID 2061308).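 Note: plate controls were vehicle for no effect and reference inhibitor for full effect; nearly all actives have a fitted effect of over 55% in size.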 In general terms: qHTS replaces the single test concentration by a dilution series.
Assay [3] addresses Retinaldehyde dehydrogenase 3 (Homo sapiens) (UniProt P47895). Briefly: qHTS for Inhibitors of the Aldehyde Dehydrogenase Family (ALDH1A3) Primary screen (AID 2061315).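 Note: plate controls were DMSO vehicle for no effect and reference inhibitor for full effect.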

On to `C=C(C)C1Cc2c(ccc3c2OCC(c2ccc(O)cc2O)C3)O1` (stereo not given), for which the activation in assay [1] is 32.1%. Further, the Potency result in assay [2] and in assay [3] was “inactive” each time.

Regarding `COC(C(=O)N1Cc2[nH]nc(NC(=O)c3ccc(N4CCN(C)CC4)cc3)c2C1)c1ccccc1` (stereo not given), in assay [1], the Potency is 23.9 µM (active). Moreover, the Potency result in assay [2] and in assay [3] was “inactive” throughout.

As to `Cc1cc(O)cc2c1O[C@](C)(CCC[C@H](C)CCC[C@H](C)CCCC(C)C)CC2`, the activation in assay [1] is -16.4%. In addition, the Potency entry in assay [2] and in assay [3] was “inactive” in each case.

For the compound `CC(/C=C/C1=CC2=CC(=O)C(C)(O)C(O)C2=CO1)=C\C(C)CCO` (stereo not given), the activation in assay [1] is 7.63%. Also, the Potency entry in assay [2] and in assay [3] was “inactive” throughout.

As for `CC1CCC2C(C)(C)CC(C)(CO)C2(O)C1C(=O)O` (stereo not given), in assay [1], the activation was 15.3%. Further, the Potency entry in assay [2] and in assay [3] was “inactive” in each case.

`CC1(C)CC[C@]2(C(=O)O)CC[C@]3(C)C(=CCC4[C@@]5(C)C(=O)C[C@H](O)[C@@](C)(CO)C5CC[C@]43C)[C@@H]2C1` (stereo not given in full): in assay [1], the activation was -11.5%. The Potency entry in assay [2] and in assay [3] was “inactive” throughout.

Regarding `CC1(C)CC[C@]2(C(=O)O[C@@H]3O[C@H](CO[C@@H]4O[C@H](CO)[C@@H](O)[C@H](O)[C@H]4O)[C@@H](O)[C@H](O[C@@H]4O[C@H](CO)[C@@H](O)[C@H](O)[C@H]4O)[C@H]3O)[C@H](O)C[C@]3(C)C(=CCC4[C@@]5(C)CC[C@H](O[C@@H]6OC[C@@H](O)[C@H](O)[C@H]6O)[C@@](C)(C(=O)O)C5CC[C@]43C)[C@@H]2C1` (stereo not given in full), the activation in assay [1] is 7.63%. Further, the Potency entry in assay [2] and in assay [3] was “inactive” each time.

Turning to `C=C(C)C(C)C1OC23CC4(CO2)C(CCC2C5(C)CCC(OC6OCC(O)C(OC7OC(CO)C(O)C(OC8OCC(O)C(O)C8O)C7O)C6OC6OC(CO)C(O)C6O)C(C)(C)C5CCC24C)C3C(C)(O)C1OC(C)=O` (stereo not given), the activation in assay [1] was -19.8%. The Potency entry in assay [2] and in assay [3] was “inactive” each time.

Take `Cc1nc2c(C(F)(F)F)cccc2nc1-c1ccc(-c2cccc(S(C)(=O)=O)c2)cc1`: in assay [1], the activation is -2.68%. In addition, the Potency entry in assay [2] and in assay [3] was “inactive” in each case.

Consider `C=C1CC23CC1(O)CCC2C1=CC2OC(=O)C(C)(C2O)C1C3C(=O)O` (stereo not given), for which, in assay [1], the activation was 6.87%. The Potency result in assay [2] and in assay [3] was “inactive” each time.

For `C/C=C/C=C/C=C/C(=O)O[C@@H]1C=C(CO)C(O)(C(=O)O)[C@@]2(C)CCCC(C)(C)[C@H]12` (stereo not given in full), the activation in assay [1] is -9.92%. Further, the Potency entry in assay [2] and in assay [3] was “inactive” in each case.

With `Cc1cc(N2CCN(C(=O)Oc3ccc(-c4ccccc4)cn3)CC2)c2ccccc2n1`, the activation in assay [1] is -10.3%. The Potency entry in assay [2] and in assay [3] was “inactive” in each case.

Turning to `C=C[C@H]1[C@H](O[C@@H]2O[C@H](CO)[C@@H](O)[C@H](O)[C@H]2O)OC=C2C(=O)N3Cc4c([nH]c5ccccc5c4=O)[C@@H]3C[C@H]21`, the activation in assay [1] was 0.893%. The Potency result in assay [2] and in assay [3] was “inactive” throughout.

Consider `CC(C)C(O)(CO)CCO[C@@H]1O[C@H](CO[C@H]2OC[C@](O)(CO)[C@H]2O)[C@@H](O)[C@H](O)[C@H]1O` (stereo not given in full), for which, in assay [1], the activation is -13%. Further, the Potency entry in assay [2] and in assay [3] was “inactive” each time.

`CC(C)C1=CCC(C)(O)C(OC2OC(CO)C(O)C(O)C2O)C1` (stereo not given): in assay [1], the activation is -17.6%. The Potency result in assay [2] and in assay [3] was “inactive” in each case.

`C[C@@H]1C(=O)O[C@H]2[C@H](O)C34[C@H]5C[C@@H](C(C)(C)C)C36[C@@H](OC(=O)[C@@H]6O)O[C@@]4(C(=O)O5)[C@@]12O` (stereo not given in full): the activation in assay [1] is 0.763%. Further, the Potency result in assay [2] and in assay [3] was “inactive” each time.

As to `COC(=O)CC1(O)C(=O)Nc2ccccc21` (stereo not given), in assay [1], the activation was -1.79%. In addition, the Potency result in assay [2] and in assay [3] was “inactive” each time.

As for `COc1cccc2c1CCC[C@H]2CN(C)CCc1ccc2ccoc2c1`, in assay [1], the activation is -3.57%. Further, the Potency result in assay [2] and in assay [3] was “inactive” each time.

With `COc1ccc2c(NC(=O)Nc3cccc(C(F)(F)F)n3)ccnc2c1`, the activation in assay [1] is 16.1%. For the same compound, the Potency result in assay [2] and in assay [3] was “inactive” throughout.

Take `CC(C)S(=O)(=O)NC[C@@H]1CC(c2ccc(N3CCCC3)c(F)c2)=NO1`: in assay [1], the activation is 0.333%. In addition, the Potency entry in assay [2] and in assay [3] was “inactive” each time.

With `C=C1C(OC2OCC(O)C(O)C2O)CC2C(C)(C)C(O)CCC2(C)C1CC/C(C)=C\CO` (stereo not given), the activation in assay [1] was 7.63%. In addition, the Potency result in assay [2] and in assay [3] was “inactive” each time.

For the compound `CC(=O)c1ccc2c(c1)C(O)C(C(C)(C)O)O2` (stereo not given), in assay [1], the activation was -6.11%. Further, the Potency result in assay [2] and in assay [3] was “inactive” each time.

Take `C=C(C)C1CC[C@]2(C(=O)O)CC[C@]3(C(=O)O)[C@H](CCC4[C@@]5(C)CC[C@H](O)C(C)(C)C5CC[C@]43C)C12` (stereo not given in full): the activation in assay [1] is -12.5%. Moreover, the Potency result in assay [2] and in assay [3] was “inactive” each time.

In the case of `O=C(O)CC1CC(c2ccccc2)=NO1` (stereo not given), the activation in assay [1] is 16.3%. The Potency result in assay [2] and in assay [3] was “inactive” in each case.

Regarding `O=S(=O)(c1ccc(S(=O)(=O)n2cnc3ccccc32)cc1)N1CCCCCC1`, in assay [1], the activation is 0.333%. Besides, the Potency entry in assay [2] and in assay [3] was “inactive” throughout.
